According to publication PMC7862700, “An all-to-all approach to the identification of sequence-specific readers for epigenetic DNA modifications on cytosine”:

Legend:
Test in all cases: DAPPL (digital affinity profiling via proximity ligation, sequencing); 10 mM Tris-HCl pH 7.5, 50 mM NaCl, 1 mM DTT, 4% glycerol, room temperature, 30 min; GST-TFs on glutathione beads, 16-mer random dsDNA library, 0.1% formaldehyde crosslink after washing; high values mean tight binding
Settings in all cases: protein: recombinant; tags: N-terminal GST; dsDNA, one strand shown
FLI1 = target: T1, FLI1 (Homo sapiens, UniProt Q01543 1-452)
T1 sequence: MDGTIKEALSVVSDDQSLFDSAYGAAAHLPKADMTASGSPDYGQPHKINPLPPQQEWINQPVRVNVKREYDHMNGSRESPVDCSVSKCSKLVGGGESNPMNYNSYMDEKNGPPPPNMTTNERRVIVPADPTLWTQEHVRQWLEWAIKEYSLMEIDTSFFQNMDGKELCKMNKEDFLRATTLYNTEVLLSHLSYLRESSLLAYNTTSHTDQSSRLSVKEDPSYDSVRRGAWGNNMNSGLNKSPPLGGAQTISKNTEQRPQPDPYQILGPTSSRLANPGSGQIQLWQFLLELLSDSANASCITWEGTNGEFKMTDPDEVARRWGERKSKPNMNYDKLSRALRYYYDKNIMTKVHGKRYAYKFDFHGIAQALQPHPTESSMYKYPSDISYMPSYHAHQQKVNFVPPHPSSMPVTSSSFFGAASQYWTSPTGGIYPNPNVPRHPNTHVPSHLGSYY
In short: (§1)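 Each value of binding signal is a hexamer's read frequency for a factor divided by the same hexamer's frequency in the tag-only sample. Barcoded, bead-captured GST fusions of human transcription factors made in yeast were pooled with that sample and incubated with 200 nmole of a random double-stranded 16-mer DNA library in Tris/NaCl/DTT/glycerol buffer at room temperature for 30 min. Washing, 0.1% formaldehyde crosslinking, proximity ligation, PCR and Illumina NextSeq500 sequencing followed.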

ELK1 = target: T2, ELK1 (Homo sapiens, UniProt P19419 1-428)
T2 sequence: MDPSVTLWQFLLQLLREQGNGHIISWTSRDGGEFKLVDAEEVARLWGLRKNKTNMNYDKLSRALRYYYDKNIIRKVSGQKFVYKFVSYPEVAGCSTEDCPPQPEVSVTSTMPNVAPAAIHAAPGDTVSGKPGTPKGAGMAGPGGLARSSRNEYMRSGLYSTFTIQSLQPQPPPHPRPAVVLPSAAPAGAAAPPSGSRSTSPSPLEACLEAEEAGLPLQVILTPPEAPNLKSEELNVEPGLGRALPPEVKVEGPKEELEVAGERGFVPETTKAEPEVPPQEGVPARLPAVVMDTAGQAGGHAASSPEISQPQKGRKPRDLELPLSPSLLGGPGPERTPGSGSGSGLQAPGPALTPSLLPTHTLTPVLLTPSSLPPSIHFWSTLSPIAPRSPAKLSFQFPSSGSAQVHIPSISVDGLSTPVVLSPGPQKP
In short: as §1

GABPA = target: T3, GABPA (Homo sapiens, UniProt Q06546 1-454)
T3 sequence: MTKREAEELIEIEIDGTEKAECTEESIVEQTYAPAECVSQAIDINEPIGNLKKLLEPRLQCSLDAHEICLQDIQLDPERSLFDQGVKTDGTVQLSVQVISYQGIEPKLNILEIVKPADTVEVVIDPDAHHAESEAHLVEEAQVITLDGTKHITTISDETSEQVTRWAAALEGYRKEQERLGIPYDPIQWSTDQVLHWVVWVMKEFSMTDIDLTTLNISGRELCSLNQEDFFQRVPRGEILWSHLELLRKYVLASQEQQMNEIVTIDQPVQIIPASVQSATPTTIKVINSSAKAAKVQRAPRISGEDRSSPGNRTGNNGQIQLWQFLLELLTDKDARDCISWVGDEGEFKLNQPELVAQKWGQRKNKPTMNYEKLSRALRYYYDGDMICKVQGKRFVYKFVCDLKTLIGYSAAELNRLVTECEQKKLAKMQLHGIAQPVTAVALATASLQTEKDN
In short: as §1

ERG = target: T4, ERG (Homo sapiens, UniProt P11308 1-479)
T4 sequence: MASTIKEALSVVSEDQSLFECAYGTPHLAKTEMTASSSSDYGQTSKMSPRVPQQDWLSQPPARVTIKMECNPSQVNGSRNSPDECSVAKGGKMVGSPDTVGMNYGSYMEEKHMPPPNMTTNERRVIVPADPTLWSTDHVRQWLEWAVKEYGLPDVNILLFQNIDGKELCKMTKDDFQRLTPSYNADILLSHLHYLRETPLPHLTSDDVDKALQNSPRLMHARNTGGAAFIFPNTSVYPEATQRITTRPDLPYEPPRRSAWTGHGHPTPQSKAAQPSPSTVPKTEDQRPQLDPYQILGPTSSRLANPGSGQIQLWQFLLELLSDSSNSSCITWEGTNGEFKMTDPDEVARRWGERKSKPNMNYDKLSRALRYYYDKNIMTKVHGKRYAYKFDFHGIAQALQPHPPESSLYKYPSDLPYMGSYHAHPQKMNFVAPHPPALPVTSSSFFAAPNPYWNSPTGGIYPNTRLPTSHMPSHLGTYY
In short: as §1

ELF1 = ELF1 (Homo sapiens, UniProt P32519 1-619)
In short: as §1

EHF = target: T5, EHF (Homo sapiens, UniProt Q9NZC4 1-300)
T5 sequence: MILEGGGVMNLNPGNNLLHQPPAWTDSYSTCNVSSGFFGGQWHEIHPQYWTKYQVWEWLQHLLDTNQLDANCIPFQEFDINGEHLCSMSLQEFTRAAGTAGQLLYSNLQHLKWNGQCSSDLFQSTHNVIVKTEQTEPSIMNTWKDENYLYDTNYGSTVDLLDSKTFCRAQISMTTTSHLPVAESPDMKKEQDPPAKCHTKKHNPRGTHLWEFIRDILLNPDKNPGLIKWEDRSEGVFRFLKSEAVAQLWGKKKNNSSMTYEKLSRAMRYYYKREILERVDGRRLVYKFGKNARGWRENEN
In short: as §1

SPI1 = SPI1 (Homo sapiens, UniProt P17947 1-270)
In short: as §1

ELK3 = target: T6, ELK3 (Homo sapiens, UniProt P41970 1-407)
T6 sequence: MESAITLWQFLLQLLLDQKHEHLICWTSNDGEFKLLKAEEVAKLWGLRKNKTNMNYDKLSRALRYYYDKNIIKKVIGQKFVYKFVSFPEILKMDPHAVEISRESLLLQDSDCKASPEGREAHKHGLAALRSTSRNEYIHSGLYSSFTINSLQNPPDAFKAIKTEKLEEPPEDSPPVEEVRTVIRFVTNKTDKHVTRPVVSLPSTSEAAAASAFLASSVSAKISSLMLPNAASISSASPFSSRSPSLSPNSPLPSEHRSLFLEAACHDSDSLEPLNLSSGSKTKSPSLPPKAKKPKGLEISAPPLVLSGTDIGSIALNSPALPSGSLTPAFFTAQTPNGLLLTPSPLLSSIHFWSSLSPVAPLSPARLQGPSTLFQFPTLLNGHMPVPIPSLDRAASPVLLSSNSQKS
In short: as §1

FEV = target: T7, FEV (Homo sapiens, UniProt Q99581 1-238)
T7 sequence: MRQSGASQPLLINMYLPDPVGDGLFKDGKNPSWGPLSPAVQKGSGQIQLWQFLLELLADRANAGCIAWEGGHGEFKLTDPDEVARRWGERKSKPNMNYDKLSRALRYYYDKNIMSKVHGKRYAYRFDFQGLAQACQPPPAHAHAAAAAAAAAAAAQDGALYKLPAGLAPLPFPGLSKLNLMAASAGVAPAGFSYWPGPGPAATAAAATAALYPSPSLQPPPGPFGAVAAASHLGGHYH
In short: as §1

ETV5 = ETV5 (Homo sapiens, UniProt P41161 1-510)
In short: as §1

SPIC = target: T8, SPIC (Homo sapiens, UniProt Q8N5J4 1-248)
T8 sequence: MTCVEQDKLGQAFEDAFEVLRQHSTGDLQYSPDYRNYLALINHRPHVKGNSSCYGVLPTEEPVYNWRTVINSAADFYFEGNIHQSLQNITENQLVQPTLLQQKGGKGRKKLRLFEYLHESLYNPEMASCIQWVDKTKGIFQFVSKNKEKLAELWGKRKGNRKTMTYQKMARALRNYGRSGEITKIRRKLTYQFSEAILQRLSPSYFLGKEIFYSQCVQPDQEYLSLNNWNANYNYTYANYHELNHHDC
In short: as §1

ELF4 = ELF4 (Homo sapiens, UniProt Q99607 1-663)
In short: as §1

ELK4 = target: T9, ELK4 (Homo sapiens, UniProt P28324-2 1-405)
T9 sequence: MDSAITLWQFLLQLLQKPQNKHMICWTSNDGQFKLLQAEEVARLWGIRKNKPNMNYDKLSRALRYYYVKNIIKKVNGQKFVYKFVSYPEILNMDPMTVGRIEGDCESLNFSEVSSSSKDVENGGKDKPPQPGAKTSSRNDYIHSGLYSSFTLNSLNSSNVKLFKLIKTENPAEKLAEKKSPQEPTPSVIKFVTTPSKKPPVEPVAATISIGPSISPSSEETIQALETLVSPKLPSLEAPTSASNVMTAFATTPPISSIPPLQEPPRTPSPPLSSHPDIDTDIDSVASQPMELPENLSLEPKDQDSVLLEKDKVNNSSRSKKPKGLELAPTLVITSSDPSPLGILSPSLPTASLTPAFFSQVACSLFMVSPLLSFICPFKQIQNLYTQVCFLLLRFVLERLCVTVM
In short: as §1

ELF3 = target: T10, ELF3 (Homo sapiens, UniProt P78545 1-371)
T10 sequence: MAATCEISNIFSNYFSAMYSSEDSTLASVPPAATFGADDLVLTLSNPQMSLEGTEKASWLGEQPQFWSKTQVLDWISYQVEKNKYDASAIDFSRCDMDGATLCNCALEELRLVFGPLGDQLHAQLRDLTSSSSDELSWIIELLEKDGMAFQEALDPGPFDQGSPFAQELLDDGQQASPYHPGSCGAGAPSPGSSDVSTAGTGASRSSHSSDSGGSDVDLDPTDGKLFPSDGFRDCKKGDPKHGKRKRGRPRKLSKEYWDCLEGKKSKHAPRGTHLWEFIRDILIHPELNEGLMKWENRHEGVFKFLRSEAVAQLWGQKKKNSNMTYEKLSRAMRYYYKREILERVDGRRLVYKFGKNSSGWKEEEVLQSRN
In short: as §1

ETV1 = ETV1 (Homo sapiens, UniProt P50549 1-477)
In short: as §1

SPIB = SPIB (Homo sapiens, UniProt Q01892 1-262)
In short: as §1

ETV2 = target: T11, ETV2 (Homo sapiens, UniProt O00321 1-342)
T11 sequence: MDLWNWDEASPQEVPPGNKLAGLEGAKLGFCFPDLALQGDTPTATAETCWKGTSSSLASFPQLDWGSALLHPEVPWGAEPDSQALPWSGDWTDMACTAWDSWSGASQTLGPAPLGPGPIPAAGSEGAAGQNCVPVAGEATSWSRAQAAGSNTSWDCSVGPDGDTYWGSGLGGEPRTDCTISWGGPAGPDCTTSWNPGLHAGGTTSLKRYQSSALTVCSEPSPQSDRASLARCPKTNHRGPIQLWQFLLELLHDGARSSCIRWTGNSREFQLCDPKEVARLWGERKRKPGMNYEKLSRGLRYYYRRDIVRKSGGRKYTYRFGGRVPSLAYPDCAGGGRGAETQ
In short: as §1

Sequence of ETV5 (P41161 whole entry): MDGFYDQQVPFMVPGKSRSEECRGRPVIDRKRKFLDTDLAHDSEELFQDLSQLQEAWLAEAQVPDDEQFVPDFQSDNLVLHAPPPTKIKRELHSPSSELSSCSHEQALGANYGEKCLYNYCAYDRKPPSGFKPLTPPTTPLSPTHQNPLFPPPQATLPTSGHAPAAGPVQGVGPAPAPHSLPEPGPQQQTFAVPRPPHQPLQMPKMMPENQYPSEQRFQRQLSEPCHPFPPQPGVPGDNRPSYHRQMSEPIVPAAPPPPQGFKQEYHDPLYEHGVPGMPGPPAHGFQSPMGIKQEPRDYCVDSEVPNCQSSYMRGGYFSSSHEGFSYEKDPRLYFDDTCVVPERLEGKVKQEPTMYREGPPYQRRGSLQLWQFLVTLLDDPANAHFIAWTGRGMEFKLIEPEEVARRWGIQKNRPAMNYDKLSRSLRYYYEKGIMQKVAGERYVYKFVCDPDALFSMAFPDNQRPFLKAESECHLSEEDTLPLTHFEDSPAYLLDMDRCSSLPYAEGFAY
Sequence of ETV1 (P50549 whole entry): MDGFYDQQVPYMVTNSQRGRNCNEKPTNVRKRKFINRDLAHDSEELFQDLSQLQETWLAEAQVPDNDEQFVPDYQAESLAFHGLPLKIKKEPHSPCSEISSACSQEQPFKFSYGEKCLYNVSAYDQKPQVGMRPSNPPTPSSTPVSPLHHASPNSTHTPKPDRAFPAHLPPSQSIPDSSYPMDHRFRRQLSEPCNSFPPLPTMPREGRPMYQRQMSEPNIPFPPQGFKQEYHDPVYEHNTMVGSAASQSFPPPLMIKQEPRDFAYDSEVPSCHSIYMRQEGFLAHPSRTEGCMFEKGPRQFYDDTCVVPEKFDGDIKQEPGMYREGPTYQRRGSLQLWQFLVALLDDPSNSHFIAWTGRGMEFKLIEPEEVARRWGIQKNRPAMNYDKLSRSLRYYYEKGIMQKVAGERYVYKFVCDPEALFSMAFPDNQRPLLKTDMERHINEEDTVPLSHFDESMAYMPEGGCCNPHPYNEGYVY
Sequence of ELF4 (Q99607 whole entry): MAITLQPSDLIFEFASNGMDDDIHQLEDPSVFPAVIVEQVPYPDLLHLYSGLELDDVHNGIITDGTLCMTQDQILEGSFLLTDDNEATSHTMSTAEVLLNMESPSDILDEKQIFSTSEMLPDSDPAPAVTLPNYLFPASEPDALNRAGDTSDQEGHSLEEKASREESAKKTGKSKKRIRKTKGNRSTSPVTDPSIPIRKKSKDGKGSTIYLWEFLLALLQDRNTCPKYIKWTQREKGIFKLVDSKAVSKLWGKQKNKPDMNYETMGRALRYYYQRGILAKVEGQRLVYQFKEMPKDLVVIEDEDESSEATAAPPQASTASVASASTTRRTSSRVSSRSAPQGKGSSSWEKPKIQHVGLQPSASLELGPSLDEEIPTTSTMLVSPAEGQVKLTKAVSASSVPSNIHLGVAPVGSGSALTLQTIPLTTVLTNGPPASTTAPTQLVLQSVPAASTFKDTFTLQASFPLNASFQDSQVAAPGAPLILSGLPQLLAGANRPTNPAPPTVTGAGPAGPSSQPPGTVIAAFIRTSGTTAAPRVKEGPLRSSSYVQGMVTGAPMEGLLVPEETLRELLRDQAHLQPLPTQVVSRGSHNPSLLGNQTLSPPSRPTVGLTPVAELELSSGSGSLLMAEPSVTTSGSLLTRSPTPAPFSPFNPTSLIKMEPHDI
Sequence of ELF1 (P32519 whole entry): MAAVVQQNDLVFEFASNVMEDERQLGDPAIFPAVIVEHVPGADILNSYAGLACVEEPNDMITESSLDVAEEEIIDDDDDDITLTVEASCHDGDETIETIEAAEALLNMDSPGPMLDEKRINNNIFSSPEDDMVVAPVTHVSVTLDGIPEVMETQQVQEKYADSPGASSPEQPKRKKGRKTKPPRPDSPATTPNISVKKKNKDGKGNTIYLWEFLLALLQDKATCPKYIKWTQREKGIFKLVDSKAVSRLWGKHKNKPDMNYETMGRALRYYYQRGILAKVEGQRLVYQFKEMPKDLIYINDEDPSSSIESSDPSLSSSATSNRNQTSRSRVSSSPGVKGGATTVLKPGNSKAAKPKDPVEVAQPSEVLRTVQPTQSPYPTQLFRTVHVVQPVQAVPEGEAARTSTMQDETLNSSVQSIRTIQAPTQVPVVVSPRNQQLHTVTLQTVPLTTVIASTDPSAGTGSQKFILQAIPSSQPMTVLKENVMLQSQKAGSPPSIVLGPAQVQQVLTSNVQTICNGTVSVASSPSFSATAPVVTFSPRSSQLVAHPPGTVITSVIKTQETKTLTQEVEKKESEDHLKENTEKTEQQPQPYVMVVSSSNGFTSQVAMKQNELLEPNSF
Sequence of SPIB (Q01892 whole entry): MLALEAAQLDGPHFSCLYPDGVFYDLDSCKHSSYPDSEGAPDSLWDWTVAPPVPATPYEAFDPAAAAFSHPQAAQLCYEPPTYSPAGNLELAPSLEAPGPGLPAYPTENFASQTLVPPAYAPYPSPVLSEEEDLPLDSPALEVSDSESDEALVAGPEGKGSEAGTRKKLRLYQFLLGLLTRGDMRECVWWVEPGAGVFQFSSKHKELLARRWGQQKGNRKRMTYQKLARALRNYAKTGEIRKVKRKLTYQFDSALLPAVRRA

Row | Sequence | binding signal (FLI1) | binding signal (ELK1) | binding signal (GABPA) | binding signal (ERG) | binding signal (ELF1) | binding signal (EHF) | binding signal (SPI1) | binding signal (ELK3) | binding signal (FEV) | binding signal (ETV5) | binding signal (SPIC) | binding signal (ELF4) | binding signal (ELK4) | binding signal (ELF3) | binding signal (ETV1) | binding signal (SPIB) | binding signal (ETV2)
1 | GTACTC | 1.06 fold enrichment (6-mer frequency, TF over GST control) | 1.09 fold enrichment (6-mer frequency, TF over GST control) | 1.16 fold enrichment (6-mer frequency, TF over GST control) | 1.09 fold enrichment (6-mer frequency, TF over GST control) | 1.16 fold enrichment (6-mer frequency, TF over GST control) | 1.08 fold enrichment (6-mer frequency, TF over GST control) | 1.01 fold enrichment (6-mer frequency, TF over GST control) | 1.18 fold enrichment (6-mer frequency, TF over GST control) | 1.11 fold enrichment (6-mer frequency, TF over GST control) | 1.19 fold enrichment (6-mer frequency, TF over GST control) | 1.06 fold enrichment (6-mer frequency, TF over GST control) | 1.12 fold enrichment (6-mer frequency, TF over GST control) | 1.03 fold enrichment (6-mer frequency, TF over GST control) | 1.07 fold enrichment (6-mer frequency, TF over GST control) | 1.1 fold enrichment (6-mer frequency, TF over GST control) |  | 
2 | ACACTG | 1.08 fold enrichment (6-mer frequency, TF over GST control) | 1.13 fold enrichment (6-mer frequency, TF over GST control) | 1.13 fold enrichment (6-mer frequency, TF over GST control) | 1.07 fold enrichment (6-mer frequency, TF over GST control) | 1.09 fold enrichment (6-mer frequency, TF over GST control) | 1.11 fold enrichment (6-mer frequency, TF over GST control) | 1.07 fold enrichment (6-mer frequency, TF over GST control) | 1.04 fold enrichment (6-mer frequency, TF over GST control) | 1.01 fold enrichment (6-mer frequency, TF over GST control) | 1.07 fold enrichment (6-mer frequency, TF over GST control) | 1.3 fold enrichment (6-mer frequency, TF over GST control) | 1.03 fold enrichment (6-mer frequency, TF over GST control) | 1.14 fold enrichment (6-mer frequency, TF over GST control) |  | 1.15 fold enrichment (6-mer frequency, TF over GST control) | 1.04 fold enrichment (6-mer frequency, TF over GST control) | 1.04 fold enrichment (6-mer frequency, TF over GST control)
